Lassa entry inh: inhibitors of Lassa virus binding or cell entry; Potency, µM (titrated, usually from 37.9 µM), without a hit: at the top dose activity change, negative = inhibition, hits mostly inhibitors; Lassa virus pseudotype entry inhibition, cell reporter; AID 540256; actives 1.2% (n = 300,000); calls by dose curve; tested in HEK293 cells; note: potency is the fitted concentration of half-maximal effect; % is set by controls: 0 for no effect and ±100 for the full control effect; nearly all actives have a fitted effect of over 50% in size
VACV mCherry inh: inhibitors of vaccinia virus infection (mCherry reporter signal); actives 0.63% (n = 310,000); Vaccinia virus mCherry reporter infection, fluorescence; Potency, µM (doses to about 36.5 µM), without a hit: top-dose activity change, negative = inhibition, hits mostly inhibitors; calls by dose curve; tested in A549 cells; note: potency is the fitted concentration of half-maximal effect; % is set by controls: 0 for no effect and ±100 for the full control effect; nearly all actives have a fitted effect of over 35% in size
Vaccinia Venus: inhibitors of vaccinia virus (Venus reporter) | actives 0.46% (n = 330,000) | Vaccinia virus Venus reporter expression, fluorescence | Potency, µM (doses to about 36.5 µM), inactives show at the top dose activity change, negative = inhibition, hits mostly inhibitors; calls by dose curve; tested in A549 cells; note: potency is the fitted concentration of half-maximal effect; % is set by controls: 0 for no effect and ±100 for the full control effect; nearly all actives have a fitted effect of over 30% in size
Shiga inhibitor: Shiga toxin inhibition; Vero cells, Shiga toxin protein synthesis inhibition reporter; inhibition, % at 38.7 µM; actives 9.2% (n = 290,000); AID 2315; in the data active = inhibition mostly above about 28%, no sharp cut-off; inactive = mostly below about 43%; note: 0% is about no effect
CHX counter: affects cycloheximide protein synthesis inhibition readout, counter-screen. cell reporter, cycloheximide protein synthesis inhibition counterscreen. max response, %. actives 12% (n = 300,000). AID 2314; in the data active = max response mostly above about 13%, no sharp cut-off; inactive = mostly below about 14%; note: read at 38.3 µM for the half of the compounds with a filed dose; 0% is about no effect
Marburg entry inh: blocks Marburg virus binding to or entry into cells | Potency, µM (series often up to 37.8 µM), inactives show top-dose activity change, negative = inhibition, actives largely listed as inhibitors | Marburg virus pseudotyped entry inhibition, cell reporter | actives 1.8% (n = 300,000); calls by dose curve; tested in HEK293 cells; note: potency is the fitted concentration of half-maximal effect; % is set by controls: 0 for no effect and ±100 for the full control effect
The depositor's hits bear a star; i = inactive; ? = inconclusive; nt = not tested or not shown; [ ] = another dose, or the depositor's remark. The sample as a whole holds a higher share of hits than the screen did.

SMILES	Lassa entry inh	VACV mCherry inh	Vaccinia Venus	Shiga inhibitor	CHX counter	Marburg entry inh
CN(CCc1ccccc1)C(=O)c1cccc(NC(=O)Cc2cccc(NC(=O)C3CCN(C(=O)C4CCCCC4)CC3)c2)c1	nt	?	-29%	nt	nt	nt
CCOc1ccc(-n2c(SCC(=O)c3ccccc3)nc3c([nH]c4ccccc43)c2=O)cc1	9%[46.1 µM]	-14%	3%	nt	nt	nt
COc1cc(CN2CCCC(C(=O)c3ccc(C(C)(C)C)cc3)C2)cc(OC)c1O (stereo not given)	?	?	-21%	24	18*	?
O=C(Nc1nc2ccccc2[nH]1)Nc1ccccc1F	-22%[46.1 µM]	-2%	6%	99*	35*	?
O=C(N/N=C/c1cccs1)c1c[nH]c2ccccc12	28%	i	-21%	81*	62*	?
O=C(NC(c1cccnc1)C(F)(F)F)c1cc(COc2ccc3c(c2)CCCC3)on1 (stereo not given)	nt	nt	nt	100*	46*	nt
O=c1[nH]c(Cc2cccs2)nc2ccccc12	-1%	nt	nt	9	10	-9%
CCOC(=O)c1c(-c2ccccc2)csc1NC(=O)c1nn(CC)cc1Br	?	-4%	56%	9	-1	10µM*
CC1=C(c2ccc(C(C)C)cc2)S(=O)(=O)N=C1N1CCC(C(=O)NCCc2ccco2)CC1	-4%[46.1 µM]	-19%	-15%	nt	nt	nt
COc1cccc2c(=O)ccoc12	8%	-14%[1.46 µM]	-11%	39	12*	0%
O=C(NCc1ccccc1Cl)c1cccc2c1C(=O)c1ccc(-c3ccc(OC(F)(F)F)cc3)cc1S2(=O)=O	nt	?	10µM*	nt	nt	nt
CCOC(=O)CN1C(=O)S/C(=C/c2ccc(OCc3ccc(C(=O)O)cc3)cc2)C1=O	19%[46.1 µM]	-11%	-5%	3	-2	11%[46.1 µM]
CNc1nc(N/N=C/c2cc3c(cc2[N+](=O)[O-])OCO3)nc(Nc2ccccc2)n1	?	nt	nt	-32	-2	16µM*
CCc1ccc(CNC(=O)CN2C(=O)c3cccnc3Oc3ccc(C)cc32)cc1	-30%[46.1 µM]	i	-16%	nt	nt	nt
Cc1c(Br)cnc2ccccc12	nt	-8%	-7%	nt	nt	nt
O=C(Nc1cccc(-c2nc3ccccc3[nH]2)c1)c1cccc(NC(=O)c2ccco2)c1	?	nt	nt	-19	-7	13µM*
C[C@H]1CCC(=O)N([C@H](COc2ccccc2)Cc2ccccc2)CC1	nt	i	-12%	-1	-2	nt
Cc1ccc(-n2nnnc2SCn2nnc3ccccc3c2=O)cc1	-8%	nt	-19%	95*	62*	-14%
O=C(Nc1ccc(NC(=O)C2CC2)nc1)c1cccs1	9%	i	-6%	60*	30*	21%
COc1cccc(C2CC(c3ccccc3Cl)n3ncnc3N2)c1 (stereo not given)	-4%	i	-18%	12	2	14%
CCc1ccc(NC(=O)C(C)n2nnc3sc(-c4ccccc4)cc3c2=O)cc1 (stereo not given)	0%[46.1 µM]	-7%	-2%	nt	nt	-13%[46.1 µM]
Cc1nc2c(C#N)c(-c3ccc(Cl)cc3)ccn2n1	5%[46.1 µM]	-6%	-8%	-6	-3	4%[46.1 µM]

Assay outcomes deposited in PubChem by National Center for Advancing Translational Sciences (NCATS).
